Data published in PubChem BioAssay (NCATS).
Records with an inconclusive call do not appear. Active and inactive are the calls of the source. Calls come from the whole dose curve; as a rule, active = well fitted cell-killing curve with a large enough effect; inconclusive = small, poorly fitted or top-dose-only effect; inactive = flat fitted curve, though single readings scatter.

test: Cell Viability - LYMP2-002 (AID 977); conditions: LYMP2-002 lymphoblastoid cell viability, qHTS; series mostly up to 92.2 µM; activity change, negative = cytotoxic: at the top concentration;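 note: compound exposure lasted 24 h at 37 °C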;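 for activity change, negative = cytotoxic: plate controls were DMSO only for no effect and 92 µM tetraoctylammonium bromide for full effect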
Excerpt: NIH Chemical Genomics Center [NCGC]
NIH Molecular Libraries Screening Centers Network [MLSCN]
National Institutes of Environmental Health Sciences [NIEHS]
National Toxicology Program [NTP]
We have developed a 1536-well cell-based assay for quantitative high throughput screening (qHTS) against a number of cell lines to determine in vitro cytotoxicity of small molecules. This particular assay uses a human lymphoblastoid cell line (LYMP2-002) purchased from Coriell Institute for Medical Research.
NCGC Assay Protocol Summary:
The CellTiter-Glo luminescent cell viability assay (Promega) is a homogeneous method to measure the number of viable cells in culture. The end point readout of this assay is based on quantitation of intracellular ATP, an indicator of metabolic activity, using the luciferase reaction. Luciferase catalyzes the oxidation of beetle Luciferin to oxyluciferin and light in the presence of ATP. The luminescent signal is proportional to amount of ATP present.
Using the CellTiter-Glo luminescent cell viability assay, the amount of cellular ATP was measured in the lymphoblastoid cell line with complete culture medium following compound treatment for 24 hours. The assay was performed in opaque white Kalypsys 1536-well plates. In the screen, tetraoctylammonium bromide was used as positive control. Library compounds were measured for their ability to cause acute toxicity in the cell line, as reflected by a decrease in intracellular ATP levels, in a concentration-dependent manner. […] AC50 values were determined from concentration-response data modeled with the standard Hill equation.
qHTS protocol for CellTiter Glo lymphoblastoid cellular assay
[Step] [Parameter] [Value] [Description]
1. Reagent; 5 uL; 2500 lymphoblastoid cells/well
2. Time; 5 hr; 37 C incubation
4. Controls; 23 nL; Tetraoctylammonium bromide 6.4pM to 92 uM
5. Time; 24 hr; 37 C incubation
6. Reagent; 5 uL; CellTiter Glo reagent
7. Time; 30 min; Room Temperature
8. Detection; Luminescence; Viewlux plate reader
Keywords: cell viability, cytotoxicity, lymphoblastoid cell line, luminescence, NTPHTS, NTPHTS_NCGC, NIEHS, DSSTox, MLSMR, MLSCN, NIH Roadmap, qHTS, NCGC
Potency is the fitted concentration of half-maximal effect.

Row | Compound | activity change, negative = cytotoxic | Potency
1 | O=C(O)Cc1cccc2ccccc12 | 14.9% (inactive) | 
2 | O=c1c(O)c(-c2ccc(O)cc2)oc2cc(O)cc(O)c12 | 1.57% (inactive) | 
3 | CC(=O)c1ccc(S(=O)(=O)NC(=O)NC2CCCCC2)cc1 | -18.6% (inactive) | 
4 | CC(=O)O[C@]1(C(C)=O)CC[C@H]2[C@@H]3C=C(Cl)C4=CC(=O)[C@@H]5C[C@@H]5[C@]4(C)[C@H]3CC[C@@]21C | -17.9% (inactive) | 
5 | O=c1c(-c2ccc(O)cc2)coc2cc(O)ccc12 | -9.85% (inactive) | 
6 | O=c1[nH]cnc2c1ncn2[C@H]1CC[C@@H](CO)O1 | 5.78% (inactive) | 
7 | O=C1NC(=O)C(c2ccccc2)(c2ccccc2)N1 | -1.74% (inactive) | 
8 | CCn1cc(C(=O)O)c(=O)c2ccc(C)nc21 | -2.07% (inactive) | 
9 | CC/C(=C(\c1ccccc1)c1ccc(OCCN(C)C)cc1)c1ccccc1 |  | 39.8 µM (active)
10 | CCCNC(=O)NS(=O)(=O)c1ccc(Cl)cc1 | -2.66% (inactive) | 
11 | CN(C)CCC(c1ccccc1)c1ccccn1 (configuration not stated) | 0.242% (inactive) | 
12 | CCCCC1C(=O)N(c2ccccc2)N(c2ccccc2)C1=O | 7.14% (inactive) | 
